Bioassay records from PubChem BioAssay.
Only some compounds are listed: those with a hit (about 2.1% of all), similar ones and a draw of the others.
HIF-2a block – HIF-2a inhibition | inhibition, % at 18.8 µM | AID 624352 | 786-0 RCC cells HIF-2a reporter, luciferase luminescence, overnight | 360,000 tested, 0.72% active;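 active = inhibition of the luminescence signal of 40% or more relative to plate controls, in a single-dose primary screen at 18.75 µM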
PAX8 reporter – PAX8 transcriptional activity inhibition. RMG-I TPO-luciferase reporter, SteadyGlo, 24 h. inhibition, % at 12.6 µM. 360,000 tested, 1.2% active. AID 652154;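 active = mean replicate inhibition at least 60% with every replicate also reaching 60%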;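 note: luciferase light reporting Pax8 driven TPO promoter activity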
KKLEB cytotox – CF airway cell cytotoxicity counter-screen; KKLEB CF airway cells viability, ATPlite luminescence, overnight; hits give low values; cells stimulated with P. aeruginosa culture filtrate; 360,000 tested, 0.36% active; activity change (cytotoxicity), % at 5 µM;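 active = corrected activity change at or below -50% at 5 µM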
EWS-Fli block – blocks EWS/Fli oncoprotein-driven transcription; A673 NR0B1-luciferase reporter, viability-normalised; inhibition, % at 12.6 µM; 350,000 tested, 0.67% active;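 active = mean inhibition of at least 50% after viability correction, with every replicate also passing that limit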;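 note: firefly luciferase signal divided by Alamar Blue viability fluorescence both relative to DMSO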
CF NFkB block – inhibitors of cystic fibrosis induced NF-kB. 360,000 tested, 0.86% active. AID 588850. inhibition, % at 5 µM. KKLEB NF-kB-GFP reporter, PAF-induced, GFP fluorescence overnight;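 active = at least 50% inhibition at 5 µM, scaled per plate between neutral and stimulator controls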;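 note: PAF is a Pseudomonas aeruginosa culture filtrate used as stimulus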
Each line names hits and unclear results; the compound was inactive in the other large screens; ! = a repeat was not active.

C[C@@H]1CN([C@H](C)CO)C(=O)c2cc(-c3cccc(C#N)c3)cnc2O[C@H]1CN(C)C(=O)C1CC1	none (no result: HIF-2a block, PAX8 reporter, KKLEB cytotox, CF NFkB block)
COc1ccc(C(=O)NN(C)c2nc(C(F)(F)F)nc3ccccc23)cc1	PAX8 reporter 94, EWS-Fli block 56, CF NFkB block 75
O=C1/C(=C/c2ccccc2)CCC1C1CCCC1 (stereo unspecified)	none
Cc1cc(C(=O)N/N=C/c2ccc3c(c2)OCO3)c(C)n1-c1ccc(F)cc1	none
C[C@H]1CN([C@@H](C)CO)C(=O)Cc2cc(NC(=O)Cn3cnnn3)ccc2O[C@@H]1CN(C)C(=O)Nc1ccc(F)cc1	none (no result: HIF-2a block, KKLEB cytotox, CF NFkB block)
O=C(OCC(=O)N1CCN(c2ccccc2)CC1)C1=COCCO1	none (no result: PAX8 reporter, EWS-Fli block)
NC(=O)c1ccccc1N/C=C/C(=O)c1ccc(Cl)cc1Cl	KKLEB cytotox -65 (no result: PAX8 reporter, EWS-Fli block)
CN(C)CCCNC(=O)C[C@@H]1CC[C@H]2[C@@H](COC[C@@H](O)CN2CC2CCCCC2)O1	none (no result: HIF-2a block, PAX8 reporter, KKLEB cytotox, CF NFkB block)
CC1CCCC=CC2CC(OC(=O)CN(C)C)CC2C(O)C=CC(=O)O1 (stereo unspecified)	PAX8 reporter 115, EWS-Fli block 63, CF NFkB block 71
Cc1noc(C)c1NC(=O)N(C)C[C@@H]1OCCCC[C@@H](C)Oc2ccc(NC(=O)NC(C)C)cc2C(=O)N([C@H](C)CO)C[C@H]1C	none (no result: HIF-2a block, KKLEB cytotox, CF NFkB block)
CC1=NN(c2nc3ccccc3[nH]2)C(=O)/C1=C/N(C)C	none (no result: PAX8 reporter, EWS-Fli block)
CCNC(=O)c1cc2c(c(-c3cccc(-c4cccnc4)c3)n1)[C@@H](CCO)N(S(C)(=O)=O)C2	none (no result: HIF-2a block, KKLEB cytotox, CF NFkB block)
Cc1ccccc1C(=O)NCCCNC(=O)c1cnccn1	none
FC(F)(F)c1nnc2c(Sc3ccccc3)nc3ccc(Cl)cc3n12	PAX8 reporter 113, KKLEB cytotox -90, CF NFkB block 96 (no result: EWS-Fli block)
N#CCCNC(=O)Cn1c(COc2ccc(Cl)cc2)nc2ccccc21	PAX8 reporter 70
CCCc1ccc(Oc2cn[nH]c2-c2ccc(O)c(C)c2O)cc1	CF NFkB block 53.0 (no result: PAX8 reporter, EWS-Fli block)
NC(=O)c1ccc(Sc2nnc(-c3cccs3)n2CC2CCCO2)c([N+](=O)[O-])c1 (stereo unspecified)	EWS-Fli block 75
O=C(O)CSc1cc(NS(=O)(=O)c2cccc([N+](=O)[O-])c2)c2ccccc2c1O	CF NFkB block 72
CC(=O)N/C(=C\c1ccccc1)C(=O)OCC(=O)NC1CCCC1	PAX8 reporter 149.7
O=C1OCC2=C1C(c1ccc3c(c1)OCO3)c1cc3c(cc1O2)OCO3 (stereo unspecified)	none
N#C[C@H]1[C@H](c2ccc(C#CC3CCCC3)cc2)[C@H](CO)N1S(=O)(=O)c1ccccc1	none (no result: HIF-2a block, KKLEB cytotox, CF NFkB block)
CCCC(=O)Nc1ccc2c(c1)C(=O)N(C)C[C@H](OC)[C@H](C)CN(C)[C@@H](C)CO2	none (no result: HIF-2a block, PAX8 reporter, KKLEB cytotox, CF NFkB block)
Cc1ccc(C)c(CN2C(=O)c3ccccc3S(=O)(=O)c3ccc(C(=O)N4CCN(C)CC4)cc32)c1	none
C[C@H](O)[C@@H]1CN2CCc3c([nH]c4ccc(-c5ccc6c(c5)OCO6)cc34)[C@@H]2C[C@@H]1N(C)C(=O)NC1CCCCC1	PAX8 reporter 89.6
N#C/C(=C\c1cccs1)C(=O)c1ccccc1Cl	PAX8 reporter 64 (no result: HIF-2a block, KKLEB cytotox, CF NFkB block)
COc1ccc(/C=C2\SC(=S)N(CCC(=O)NCCc3ccc(O)cc3)C2=O)cc1	HIF-2a block 58
O=C(CCN1C(=O)/C(=C/c2cccs2)SC1=S)N1CCCCC1	PAX8 reporter 69.5
C[C@@H]1CN([C@@H](C)CO)C(=O)c2cc(NC(=O)Nc3ccc(C(F)(F)F)cc3)ccc2O[C@@H](C)CCCCO[C@H]1CN(C)C(=O)Cc1ccccc1	none (no result: HIF-2a block, KKLEB cytotox, CF NFkB block)
C/C=C/c1ccc2c(c1)O[C@H](CN(C)C(=O)C1CCC1)[C@H](C)CN([C@@H](C)CO)S2(=O)=O	none (no result: HIF-2a block, PAX8 reporter, KKLEB cytotox, CF NFkB block)
Cc1ccc(NC2=C/C(=N/S(=O)(=O)c3cccs3)c3ccccc3C2=O)cc1	KKLEB cytotox -70, CF NFkB block 80
COc1ccc(NS(=O)(=O)c2ccc(N3CCCC3)c(NC(=S)Nc3cccc(C)c3C)c2)cc1	none (no result: EWS-Fli block)
CCOC(=O)N1CCN(c2cccc(C)c2C)CC1	PAX8 reporter 70
Cc1cc(N2CCOCC2)ccc1/C=C\[N+](=O)[O-]	HIF-2a block 55, EWS-Fli block inconclusive, CF NFkB block 54
O=C(CC1SC(=Nc2ccc(OC(F)F)cc2)N(CCN2CCOCC2)C1=O)Nc1ccccc1 (stereo unspecified)	PAX8 reporter 64
O=C(NCc1ccc(F)cc1)C1(c2cccs2)CCOCC1	PAX8 reporter 122.9
